A short description of experiment [1]: NCI Yeast Anticancer Drug Screen. Data for the rad50 strain (AID 155).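 Note: 0% = growth of vehicle-only cultures of the same strain.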 Particulars: S. cerevisiae rad50 strain growth inhibition; at 50.0 µM; hits give high values. A digest of the protocol: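 DNA repair mutant yeast, compound exposure, growth read-out; inhibition is taken relative to vehicle.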
A short description of experiment [2]: NCI Yeast Anticancer Drug Screen. Data for the mec2-1 strain (AID 157). To be noted: S. cerevisiae mec2-1 strain, at 50.0 µM, hits give high values. In outline: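 Strain: mec2-1 (DNA repair/cell cycle alteration). Compound exposure, then growth measured; inhibition expressed relative to vehicle.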
Experiment [3] can be described thus: NCI Yeast Anticancer Drug Screen. Data for the sgs1 mgt1 strain (AID 161).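 Note: 0% = growth of cultures given vehicle only.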 To be noted: S. cerevisiae sgs1 mgt1 strain, at 50.0 µM, hits give high values. A digest of the protocol: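 Inhibition of yeast growth, normalised to vehicle-treated controls, is reported for a strain bearing genetic alterations in DNA damage repair.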
Experiment [4] in a line: NCI Yeast Anticancer Drug Screen. Data for the cln2 rad14 strain (AID 165).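 Note: 0% = growth equal to vehicle treated cultures.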 Particulars: S. cerevisiae cln2 rad14 strain, at 50.0 µM, hits give high values. In outline:
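Compounds are applied to the cln2 rad14 yeast strain, and growth is then compared with that of vehicle-treated cultures to give inhibition.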

Experiment [5] in a line: NCI Yeast Anticancer Drug Screen. Data for the bub3 strain (AID 167). Particulars: S. cerevisiae bub3 mutant strain, at 50.0 µM, hits give high values. A digest of the protocol: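 In this screen, a yeast mutant lacking normal mitotic checkpoint function is challenged with compound. Relative growth versus vehicle gives the inhibition value.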
The nature of experiment [6]: NCI Yeast Anticancer Drug Screen. Data for the mlh1 rad18 strain (AID 175). Particulars: S. cerevisiae mlh1 rad18 strain growth inhibition; at 50.0 µM; hits give high values. A digest of the protocol:
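Read-out is yeast growth inhibition, calculated against vehicle-only controls. The compound was applied to a strain engineered with DNA damage repair alterations.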

This is part of a sample that, as a whole, favours compounds with a hit. Of some 79,000 tested, about 15% had one in any assay. Values without a mark were called inactive. Calls of active or inactive are those of the source. Cut-off read from the data, not from the text of the source: active = growth inhibition above about 70%; inactive = the rest.

As to `CCCCCNc1ncnc2c1cnn2C`, the growth inhibition in experiment [1] was 7.6%; in experiment [2] it was 0.6%; in experiment [3], -1.35%; in experiment [4], -12.4%; in experiment [5], 22.6%; in experiment [6] it was -0.4%.
`CCc1ccc(CC(=S)N2CCOCC2)cc1`: the growth inhibition in experiment [1] was 4.2%; in experiment [2] it was 1.45%; in experiment [3], 5.55%; in experiment [4] it was -1.7%; in experiment [5] it was -15.9%; in experiment [6], -3.9%.
`CC(=O)OCC(=O)COC(C)=O`: the growth inhibition in experiment [1] is -4.95%; in experiment [2], -6.35%; in experiment [3] it was -8.4%; in experiment [4], 8.5%; in experiment [5], -2.2%; in experiment [6] it was -8.55%.
As for `C1CC2(C34CCC(CC3)C4)CCC1C2`, the growth inhibition in experiment [1] is -5.15%; in experiment [2], 1.45%; in experiment [3], 14.2%; in experiment [4] it was 7.55%; in experiment [5], 7.1%; in experiment [6], -2.6%.
On to `CC(C)NS(=O)(=O)c1ccc(Cl)cc1`, for which the growth inhibition in experiment [1] was 11.6%; in experiment [2], 1.65%; in experiment [3], 12.4%; in experiment [4], 0.4%; in experiment [5], -1.1%; in experiment [6], 1.85%.
For `CC(Br)C1=CC(c2ccccc2)(c2ccccc2)c2ccccc21` (stereo unspecified), the growth inhibition is 97% (active) in experiment [1]; 98% (active) in experiment [2]; 97.9% (active) in experiment [3]; 96.8% (active) in experiment [4]; 97.3% (active) in experiment [5]; 96.7% (active) in experiment [6].
As for `CC(=O)CCC(CC=O)C(C)C` (stereo unspecified), the growth inhibition in experiment [1] was 3.35%; in experiment [2] it was 0%; in experiment [3], 7.6%; in experiment [4], -4.9%; in experiment [5], -3.65%; in experiment [6], 2.6%.
`N#CC(C(=O)/C(=N\NC(N)=O)C(C#N)c1ccc(Cl)cc1)c1ccc(Cl)cc1` (stereo unspecified): the growth inhibition is -33.6% in experiment [1]; -7.25% in experiment [2]; -22.1% in experiment [3]; 2.4% in experiment [4]; -7.05% in experiment [5]; -4.3% in experiment [6].
Turning to `CCCCC(CCCC)c1ccccn1`, the growth inhibition in experiment [1] was -15.1%; in experiment [2], -10.9%; in experiment [3] it was 8.15%; in experiment [4] it was -18.2%; in experiment [5], 8.85%; in experiment [6] it was -14.4%.
Consider `CC(Cl)CN1c2ccccc2Sc2ccc(Cl)cc21` (stereo unspecified), for which the growth inhibition was 33% in experiment [1]; -5.4% in experiment [2]; 2.35% in experiment [3]; 23% in experiment [4]; 5.35% in experiment [5]; 16.8% in experiment [6].
In the case of `CCOC(=O)c1cnc(=S)[nH]c1N`, the growth inhibition is 40.5% in experiment [1]; -8.35% in experiment [2]; -19.2% in experiment [3]; 7.9% in experiment [4]; -3.15% in experiment [5]; -43.5% in experiment [6].
With `CCCC(C)C(=O)OCCOCC` (stereo unspecified), the growth inhibition is 4.55% in experiment [1]; 2.8% in experiment [2]; -1.5% in experiment [3]; -32.4% in experiment [4]; 9.3% in experiment [5]; 49.9% in experiment [6].
`O=c1oc2ccccc2c(O)c1C(c1ccc2c(c1)OCO2)N1CCOCC1` (stereo unspecified): the growth inhibition in experiment [1] was 23.2%; in experiment [2] it was 25.2%; in experiment [3] it was 8.5%; in experiment [4] it was 25.7%; in experiment [5] it was 1.8%; in experiment [6], 19.1%.
For `O=C1C(OCc2ccccc2)=C(OCc2ccccc2)C(=O)c2ccccc21`, the growth inhibition was 14.2% in experiment [1]; 3.1% in experiment [2]; 31.6% in experiment [3]; 10.2% in experiment [4]; -30.1% in experiment [5]; 36.3% in experiment [6].
On to `C[C@H]1CC[C@@]2(OC1)O[C@H]1C[C@H]3[C@@H]4CC[C@@H]5C[C@@H](OC6OC(CO)C(O)C(O)C6OC6OC(CO)C(O)C(O)C6O)CC[C@]5(C)[C@H]4CC[C@]3(C)[C@H]1[C@@H]2C` (stereo partly specified), for which the growth inhibition in experiment [1] is 54.2%; in experiment [2], 68.4%; in experiment [3] it was 37.8%; in experiment [4], 19.3%; in experiment [5] it was -16.2%; in experiment [6] it was 90.5% (active).
As for `Cc1cccc([N+](=O)[O-])c1C`, the growth inhibition in experiment [1] is 13.7%; in experiment [2], -10.4%; in experiment [3], 7.3%; in experiment [4] it was 23.4%; in experiment [5], 10.8%; in experiment [6], -15.6%.
Turning to `CN(C)c1ccc(/[N+]([O-])=C/C=C/C=[N+](/[O-])c2ccc(N(C)C)cc2)cc1`, the growth inhibition in experiment [1] is -1.35%; in experiment [2], 3.8%; in experiment [3], 1.55%; in experiment [4] it was -28.6%; in experiment [5] it was 13.2%; in experiment [6], -14.6%.
With `CCN(CC)c1ccc(N=Nc2nc(Cl)c(/C=C3\C(=O)c4ccccc4C3=C(C#N)C#N)s2)c(NC(C)=O)c1`, the growth inhibition in experiment [1] was 18%; in experiment [2], 5.1%; in experiment [3], 14.2%; in experiment [4] it was -38.6%; in experiment [5], -12.8%; in experiment [6], -17.6%.
`Cc1cc(C)c(/C=N/NC(=O)NN)c(C)c1`: the growth inhibition in experiment [1] is -16.7%; in experiment [2], -7.15%; in experiment [3] it was -12.2%; in experiment [4] it was -2.1%; in experiment [5], 2.8%; in experiment [6], -4.6%.
Turning to `CNC(=O)n1cncn1`, the growth inhibition is -10.6% in experiment [1]; 3.35% in experiment [2]; -9.75% in experiment [3]; 0.1% in experiment [4]; -2.2% in experiment [5]; -12.7% in experiment [6].
Regarding `O=C(Nc1cccc([N+](=O)[O-])c1)c1ccccc1Cl`, the growth inhibition in experiment [1] is -0.65%; in experiment [2], 16.1%; in experiment [3] it was 1.85%; in experiment [4], 0.8%; in experiment [5], 12.9%; in experiment [6], 8.75%.

The values are drawn from PubChem BioAssay (NCI).
